Data taken from PubChem BioAssay AID435019 (Southern Research Specialized Biocontainment Screening …, 2010).
Among all 2,300 compounds or so, about 1,200 (52%) were called active. So high a share suggests a set chosen from earlier hits. The list shows a part of the results. Potency and affinity values are given separately. A number with no mark means an inactive call. The rule behind the calls is not given here.

Experiment: mammalian cell cytotoxicity, dose response, cytotoxicity control for M. tuberculosis inhibitor project (AID 435019);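 note: 0% = background wells and 100% = vehicle-treated cells; lower values mean fewer viable cells so more cytotoxicity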
Conditions: cytotoxicity counter-screen; series mostly up to 40 µM; viability: at the top concentration

SMILES	viability [%]
Cn1c(=S)c2[nH]c(SCCN3CCCC3)nc2n(C)c1=O	93
CCOC(=O)CNc1ccc(C(=O)OCC)cc1[N+](=O)[O-]	102
CCCc1cc(C(N)=S)ccn1	94.8
CCCn1c(=N)n(CC(=O)c2ccc(OCC(=O)OC)cc2)c2ccccc21	97.9
Cc1ccc(S(=O)(=O)N2CCC(C(=O)OCc3ccccc3)CC2)cc1C	96.3
NC(=O)c1cccn1-c1ncc(C(F)(F)F)cc1Cl	106
CCOC(=O)C1=NOC(CNc2ncc(C(F)(F)F)cc2Cl)C1 (stereo unspecified)	97.5
CCOC(=O)c1ccc(N=C2SC(C(=O)Nc3ccc(C(=O)O)cc3)CC(=O)N2Cc2cccs2)cc1 (stereo unspecified)	90.3
Cc1cc(C2=NNC(=NC3CCCCC3)SC2)c(C)n1-c1c(C)n(C)n(-c2ccccc2)c1=O	98.9
S=C(NCCN1CCOCC1)N/N=C/c1cccs1	89.9
Cc1ccc(C)c2nc(N3CCCC3)c(C#N)cc12	91.6
Cc1nc(SCC(=O)NC2CCCCC2)[nH]c(=O)c1C	95.2
CCOC(=O)COc1ccc(C2CC(C)=NN2c2ccccc2)cc1 (stereo unspecified)	96.7
CC1CCCC(C)N1C(=O)COC(=O)c1cc(-c2cccs2)nn1-c1ccccc1 (stereo unspecified)	101
O=C(CCN1C(=O)C2C3C=CC(C3)C2C1=O)Oc1ccc2ccccc2c1 (stereo unspecified)	94.8
O=C(COC(=O)C1CCN(c2ccc(C(F)(F)F)cn2)CC1)Nc1ccc(F)cc1[N+](=O)[O-]	95.2
O=C(Cc1ccc(Nc2nc3ccc(Br)cc3[nH]2)cc1)NCCc1cccs1	86.8
Brc1cccc2sc(N3CCN(c4ccccc4)CC3)nc12	85.2
Cc1[nH]n(S(=O)(=O)Cc2ccccc2)c(=O)c1N=Nc1ccccc1Cl	105

SMILES	viability [%]
CN1CCN(c2c(F)cc3c(=O)c(C(=O)O)cn4c3c2OCN4C)CC1	98.7
C=C(C)C1CC=C(CN2CCN(Cc3ccccc3)CC2)CC1 (stereo unspecified)	93.8
Cc1cccc(C2=N/C(=C\c3cccs3)C(=O)O2)c1	104
Cn1c(=O)c2[nH]c(-c3ccc(S(=O)(=O)O)cc3)nc2n(C)c1=O	94.3
C=CCOC(=O)COc1ccc2c(C)c(CC)c(=O)oc2c1	99.1
Cc1ccc(/C=N/NC(=S)NC(C)C)o1	97.9
C/C(CCc1ccc2c(c1)OCO2)=N\NC(=S)NC(C)C	81.8
CCCCCCC[N+](CC)(CC)CCCCc1ccc(Cl)cc1	89.3
COc1cc(/C=N/N2CCOCC2)ccc1OCc1ccc(Cl)cc1	85.8
COc1ccccc1/C=C/C(=O)Nc1ccc(S(=O)(=O)Nc2cc(C)on2)cc1	91.3
COc1ccc(N=Cc2c(OC)ccc3ccccc23)cc1	90
Cc1cn(-c2ccc(Br)cc2)[nH]c1=O	96.3
CN(C(=O)COC(=O)c1ccc([N+](=O)[O-])cc1Cl)C1CCCCC1	101
COc1ccccc1N(O)C1CC(=O)N(c2ccc(Br)cc2)C1=O (stereo unspecified)	94.8
O=C(OCC(=O)c1c[nH]c2ccccc12)c1cc(Br)ccc1O	94.9
COc1cccc(COC(=O)c2ccc3c(=O)n4c(nc3c2)CCC4)c1OC	83
C=CCn1c(N)cc(=O)nc1SC(CC)C(=O)Nc1ccc(C(C)=O)cc1 (stereo unspecified)	102
NC(=O)c1ccc(N=Cc2ccc([N+](=O)[O-])s2)cc1	80.4
CCN(CC)C(=S)SSC(=S)N(CC)CC	85.7

SMILES	viability [%]
C/C(=C\C(=O)c1ccccc1)Nc1ccc(Cl)c(Br)c1	99.4
O=C(CSCC(=O)Nc1ccc2ccccc2c1)NCc1ccccc1	105
COC(=O)C(C)Oc1cc(C)ccc1COc1ccc(-n2nc(C)n(C(F)F)c2=O)cc1 (stereo unspecified)	87.3
Cc1[nH]n(-c2ccccc2)c(=S)c1C=NCCCN=Cc1c(C)[nH]n(-c2ccccc2)c1=S	96.7
CC1=NN(c2ccccc2)C(=O)/C1=C\c1c(C)[nH]n(-c2ccccc2)c1=O	83.9
O=C(NC1CCN(C(=O)N2c3ccccc3Sc3ccccc32)CC1)c1ccccc1F	86.3
Oc1ccc(/C=N/NC(=S)N2CCOCC2)cc1	84.3
CC1CCN(c2nc(Cl)nc(Nc3ccc([N+](=O)[O-])cc3)n2)CC1	88.8
O=c1c2cc(Br)cc(Br)c2oc2nc3n(c(=O)c12)CCCS3	100
Cc1ccc(C2=NNC3(CCOC(C)(C)C3)S2)cc1 (stereo unspecified)	106
Cc1cccc2c1N(CCCOc1ccc(C(C)(C)C)cc1)C(=O)C2=O	84
CCOc1ccc(N/C(C)=C/C(=O)c2ccc3c(c2)OCCO3)cc1	97.4
Cc1ccc(NN=C2c3ccccc3-c3ccccc32)cc1	92
CC1(c2nnc(-c3ccncc3)o2)CC(c2ccccc2)=NO1 (stereo unspecified)	92.3
Cc1ccnc(NC(=O)COc2ccc3c(c2)CCC3)c1	97.4
O=C1C(Cl)=C(N2CCOCC2)C(=O)N1c1cccc(Cl)c1	91.6
O=C(CN1CCN(c2ccc(F)cc2)CC1)N1CCC(Cc2ccccc2)CC1	85.5
COc1ccc(/C=N/OCC(=O)OCC(=O)N(C)c2ccccc2)cc1	91.8
